Screening data as filed in PubChem BioAssay.
Pol eta inh-1 – blocks human DNA polymerase eta activity; 1.2% of 390,000 active; recombinant Pol eta, fluorescent DNA replication assay; Potency, µM (top dose mostly 114 µM), hits mostly inhibitors; Q9Y253; AID 588591
Target sequence (Q9Y253 whole entry, looked up): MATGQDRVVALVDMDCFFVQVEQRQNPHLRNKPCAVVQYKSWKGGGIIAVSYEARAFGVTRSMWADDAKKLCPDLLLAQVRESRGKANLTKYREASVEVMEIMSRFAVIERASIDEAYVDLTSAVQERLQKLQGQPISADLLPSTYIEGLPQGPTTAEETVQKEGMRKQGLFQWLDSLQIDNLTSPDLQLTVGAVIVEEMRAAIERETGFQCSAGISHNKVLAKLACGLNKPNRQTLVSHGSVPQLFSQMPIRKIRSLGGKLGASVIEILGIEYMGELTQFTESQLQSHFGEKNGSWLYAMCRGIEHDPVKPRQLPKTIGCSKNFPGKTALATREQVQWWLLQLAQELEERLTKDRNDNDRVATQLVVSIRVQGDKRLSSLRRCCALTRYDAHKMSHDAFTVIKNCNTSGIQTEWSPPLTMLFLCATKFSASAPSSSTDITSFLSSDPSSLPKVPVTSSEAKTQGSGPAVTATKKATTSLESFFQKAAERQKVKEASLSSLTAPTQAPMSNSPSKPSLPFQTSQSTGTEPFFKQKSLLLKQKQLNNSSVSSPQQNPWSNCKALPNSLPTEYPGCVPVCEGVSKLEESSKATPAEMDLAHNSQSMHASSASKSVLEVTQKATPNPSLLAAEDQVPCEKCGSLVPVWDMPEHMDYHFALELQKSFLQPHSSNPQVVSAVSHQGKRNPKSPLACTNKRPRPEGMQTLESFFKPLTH
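Fluorescent replication assay: 50 nM final substrate added after a 15 min room-temperature compound preincubation with 10 nM enzyme. Signal taken at 0 min and again at 10 min.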
WRN helicase inh-1 – inhibitors of human WRN helicase. WRN helicase unwinding, fluorescent forked duplex, kinetic. Potency, µM (titrated, usually from 114 µM), actives largely listed as inhibitors. 0.46% of 360,000 active. AID 651768; further: nearly all actives have a fitted effect of over 55% in size
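Kinetic red-fluorescence monitoring (525/598 nm) tracks WRN helicase activity after 100 nM fluorophore-quencher forked duplex and 2 mM ATP are added to 20 nM enzyme pretreated 15 min at room temperature with compound.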
POLI inh – blocks human DNA polymerase iota activity; Potency, µM (top dose mostly 115 µM), hits mostly inhibitors; 1% of 390,000 active; Q9UNA4; Pol iota fluorescent replication assay, 10 min
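Fluorescent replication assay read twice, at 0 min and 10 min after adding 50 nM (final) substrate. Enzyme (10 nM) and compounds were first incubated 15 min at room temperature; enzyme-free buffer wells were negative controls.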
POLB inh – blocks human DNA polymerase beta activity. P06746. Pol beta primer extension/strand displacement, fluorescence kinetic. Potency, µM (top dose mostly 114 µM), hits mostly inhibitors. 1.3% of 340,000 active. AID 485314
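10 nM enzyme + cpd, 15 min RT; start with substrate 50 nM final; read 0 min and after 10 min RT. Corrected, normalized data; 4-parameter Hill curve fit.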
PI5P4K alpha inh – blocks human PI5P4K alpha kinase activity | max response, % | P48426 | PI5P4Kalpha enzyme, ADP-Glo luminescence, 60 min; hits give low values | 1.2% of 330,000 active; active means max response of -50% or lower; inconclusive means between -30% and -50%; inactive means -30% or higher; further: value at the top dose of about 77 µM
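ADP-Glo luminescence end-point read after a 60 min room-temperature kinase reaction of PI5P4Kalpha plus substrate, initiated with ATP at 5 microM final. Buffer: 0.038 M HEPES pH 7.4, EGTA, 0.1% CHAPS, 5% DMSO.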
Pol kappa inh-1 – blocks human DNA polymerase kappa activity; purified Pol kappa, fluorescent DNA synthesis assay, 10 min; 0.53% of 400,000 active; Q9UBT6; Potency, µM (doses to about 107 µM), hits mostly inhibitors
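Readout: fluorescence, taken kinetically at 0 and 10 min. Conditions: 10 nM Pol kappa, 15 min RT compound preincubation, 50 nM substrate final. Controls: enzyme-free buffer wells.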
PGK validate – validation of Trypanosoma brucei phosphoglycerate kinase inhibitors; 79% of 500 active; AID 686980; shares compounds with Pol kappa inh-1; Potency, µM (series often up to 57.5 µM), most hits filed as inhibitors; TbPGK coupled GAPDH assay, Kinase-Glo luminescence; further: nearly all actives have a fitted effect of over 65% in size
Pol iota confirm – Human Pol iota inhibitor confirmatory assay; shares compounds with Pol kappa inh-1; Pol iota primer extension, TAMRA/BHQ fluorescence; Potency, µM, hits mostly inhibitors; 77% of 1,500 active; AID 720496
Pol kappa inh-2 – confirmation of human DNA polymerase kappa inhibitors; shares compounds with Pol eta inh-1; purified Pol-kappa, fluorescent strand-displacement substrate; Potency, µM, hits mostly inhibitors; 76% of 920 active; AID 720501
Pol eta inh-2 – Pol eta (human) inhibition, cherry-pick confirmation | shares compounds with Pol eta inh-1 | Pol eta primer extension, TAMRA/BHQ fluorescence, 10 min | Potency, µM, usual class: inhibitors | 64% of 2,600 active | AID 720502
WRN helicase inh-2 – confirmation of human WRN helicase inhibitors; shares compounds with WRN helicase inh-1; WRN helicase DNA unwinding, fluorescence kinetic; Potency, µM (series often up to 57.1 µM), usual class: inhibitors; 63% of 610 active; AID 720497; further: nearly all actives have a fitted effect of over 65% in size
TO displacement – binds DNA, flagged in WRN inhibitor counterscreen | AID 720499 | thiazole orange DNA binding displacement, fluorescence | 10% of 610 active | Potency, µM (series often up to 57.1 µM), hits mostly inhibitors | shares compounds with WRN helicase inh-1;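 further: drop in dye fluorescence marks compound binding to DNA; nearly all actives have a fitted effect of over 60% in size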
BLM helicase inh – blocks human BLM helicase in WRN counterscreen | Potency, µM (series often up to 57.1 µM), most hits filed as inhibitors | AID 720503 | Recombinant BLM helicase DNA unwinding, red fluorescence | shares compounds with WRN helicase inh-1 | 60% of 610 active; further: nearly all actives have a fitted effect of over 60% in size
ADP-Glo counter – ADP-Glo luciferase interference, PI5P4K counter-screen; AID 743285; shares compounds with PI5P4K alpha inh; 1,100 tested, under 10 active; Potency, µM (top dose mostly 76.9 µM), actives largely listed as inhibitors; ADP-Glo detection counter-screen, luciferase luminescence, no enzyme
Hits are given with their value; n = inactive; u = inconclusive; x = not tested or not shown; [ ] = another dose, or the depositor's remark. A selection: hits, their analogues and other compounds. The true share with any hit is near 2.8%. Unless noted, the call rests on the fitted dose curve; in most records, active means well fitted curve in the direction sought with a large enough effect; inconclusive means small, poorly fitted or top-dose-only effect, or another doubt; inactive means no such curve, though single readings can be large; an effect the other way counts as inactive or inconclusive.

SMILES | Pol eta inh-1 | WRN helicase inh-1 | POLI inh | POLB inh | PI5P4K alpha inh | Pol kappa inh-1 | Pol iota confirm | Pol eta inh-2 | WRN helicase inh-2 | TO displacement | BLM helicase inh | others
CCc1nc2sc3ccccc3c(=O)c2c(=O)n1Cc1ccco1 | 32µM | 56µM | 16µM | 20µM | -68 | 50µM | u | x | x | x | x | ADP-Glo counter=n
CCc1nnc(NC(=O)CSc2sc3c(O)cc(=O)[nH]c3c2C#N)s1 | 3.5µM | 13µM | 1.8µM | 0.56µM | -84 | 8.9µM | 42 | 30 | x | x | x | Pol kappa inh-2=17;ADP-Glo counter=n
Cc1cc(NS(=O)(=O)c2ccc(NC(=O)c3c(F)c(F)c(F)c(F)c3F)cc2)nc(C)n1 | n | u | n | u | n | n | x | x | x | x | x
O=C(Cn1c2ccccc2c(=O)c2ccccc21)N/N=C/c1cc([N+](=O)[O-])ccc1N1CCCCCC1 | 2.8µM | 11µM | n | 2.5µM | n | n | u | x | 6.1µM | n | 1.1µM
Cc1nc(N)sc1C(=O)N/N=C/c1ccc([N+](=O)[O-])cc1 | n | n | n | n | n | n | x | x | x | x | x
O=S(=O)(O)c1cc(O)c2cc(Nc3ccccc3)ccc2c1 | 2.8µM | 11µM | 3.2µM | x | -69 | 32µM | 30 | 17 | x | x | x | PGK validate=9.2µM;Pol kappa inh-2=3.4;ADP-Glo counter=n
CN(C)CCCNc1c2ccccc2nc2ccccc12 | 22µM | u | 8.9µM | 2.2µM | n | 25µM | 11 | x | x | x | x | Pol kappa inh-2=9.5
Cc1ccc2[nH]c3c(N4CCc5ccccc5C4)ncnc3c2c1 | n | n | n | n | n | n | x | x | x | x | x
O=c1c2ccccc2cnn1-c1nc2ccccc2[nH]1 | n | n | n | n | -50 | n | x | x | x | x | x | PGK validate=5.8µM;ADP-Glo counter=25µM
Cc1cc(/C=C2\SC(=S)NC2=O)c(C)n1C | 28µM | u | u | 40µM | x | 79µM | 67 | 38 | x | x | x | Pol kappa inh-2=17
CN1CCN(c2ccc(Nc3c4ccccc4nc4ccccc34)cc2)CC1 | x | x | x | x | x | 19µM | 42 | x | 6.1µM | 7.6µM | 24µM | Pol kappa inh-2=30
CC1CCCCN1C(=O)c1ccc(Br)o1 (stereo not drawn) | n | n | n | n | n | n | x | x | x | x | x
CCN1/C(=C/c2ccc3cc(C)ccc3[n+]2CC)Sc2cc(C)c(C)cc21 | u | 50µM | n | 14µM | n | n | 42 | 76 | 24µM | 22µM | u
COc1ccc(C(=O)CCC(=O)Nc2ccc(OC)c(Cl)c2)cc1 | n | x | n | u | x | n | x | x | x | x | x
O=C1/C(=C/C=C/c2ccco2)SC(=S)N1NS(=O)(=O)c1ccccc1 | 1.1µM | 8.9µM | 1.8µM | u | -81 | 4.5µM | 2.7 | 1.7 | 4.8µM | n | 7.6µM | PGK validate=4.1µM
NS(=O)(=O)c1cc(C(=O)NC2CCSc3ccccc32)ccc1Cl (stereo not drawn) | n | 0.84µM | 1.3µM | 0.32µM | -84 | 0.79µM | 0.6 | 0.6 | 0.54µM | n | 0.27µM | PGK validate=0.15µM;Pol kappa inh-2=0.27;ADP-Glo counter=n
NS(=O)(=O)c1ccc(CCNC(=O)c2ccc3nccnc3c2)cc1 | 3.2µM | 32µM | 20µM | x | -68 | 32µM | 17 | 12 | 17µM | u | 7.6µM | Pol kappa inh-2=4.2;ADP-Glo counter=n
CCc1ccccc1NC(=O)Cn1nnc(C(=O)NCc2cccc(OC)c2)c1N | n | n[11.6 µM] | u | u | n | n | x | x | x | x | x
Cc1ccc(NC(=O)CN2C(=O)S/C(=C/c3ccc(-c4cc(C(=O)O)ccc4C)o3)C2=O)cc1C | 20µM | 22µM | 22µM | 7.1µM | x | 79µM | x | x | 7.6µM | n | 5.4µM | PGK validate=7.3µM
O=C(COC(=O)c1ccccc1)Nc1ncc([N+](=O)[O-])s1 | 0.79µM | 3µM | 2.2µM | x | -74 | 22µM | 2.7 | 1.7 | 3.4µM | 24µM | 1.1µM | PGK validate=3.3µM;Pol kappa inh-2=0.75
CN(c1ccc(OCC(=O)OCC(=O)Nc2ccc([N+](=O)[O-])cc2)cc1)S(=O)(=O)c1cccs1 | n | u | n | x | n | n | x | x | x | x | x
O=C(O)CCCNc1cc(N2CCN(C(=O)c3ccco3)CC2)c2noc3c2c1C(=O)c1ccccc1-3 | 10µM | 45µM | 32µM | 16µM | u | 32µM | 27 | 9.5 | 14µM | n | 19µM | Pol kappa inh-2=u
O=C(N/N=C/c1ccc(O)c(O)c1)N/N=C/c1ccc(O)c(O)c1 | 0.71µM | 4µM | 0.89µM | 0.32µM | -69 | 0.79µM | 3 | 6 | 0.96µM | u | 1.1µM | PGK validate=1.2µM;Pol kappa inh-2=2.1
COC(=O)c1c(NC(=O)CCCOc2cccc(C)c2)sc2c1C(C(=O)OC)CC2 (stereo not drawn) | n | x | u | n | x | n | x | x | n | n | u
COc1ccc(S(=O)(=O)N2CCOCC2)cc1NC(=O)c1cccc(-n2cccc2)c1 | 2.5µM | u | 7.1µM | x | -74 | 40µM | u | x | x | x | x | ADP-Glo counter=n
COc1ccc(/C=C2/C(=O)ON=C2C)cc1Cl | n | u | n | n | n | n | x | x | n | n | n
O=C1CSC(=Nc2ccccc2)N1Cc1ccccc1 | n | n | n | n | n | n | x | x | x | x | x
O=C1CCCC(O)=C1N=Nc1ccc(C(=O)O)cc1 | 3.2µM | 32µM | 6.3µM | 2.8µM | u | 20µM | 6 | 4.8 | 7.6µM | u | 12µM | PGK validate=9.2µM
COc1ccccc1NS(=O)(=O)c1cc(NC(=O)c2ccc3c(c2)OCCO3)ccc1C | n | n | u | n | n | n | x | x | x | x | x | PGK validate=n
COc1ccc(OC)c([N+](=O)[O-])c1C(N)=O | 50µM | u | 18µM | 6.3µM | -65 | u | 21 | 30 | x | x | x | ADP-Glo counter=n
